PubChem BioAssay AID1159580 (chemical genetic matrix, 2015)
In all, about 5,500 compounds went through this assay and about 2,000 (36%) were called active. Not shown: some 18% with an inconclusive outcome. No stated cut-off is given here; in the data, active means normalized growth mostly below about 0.91 (no sharp cut-off); inconclusive means no clear call, values can overlap the other calls; inactive means mostly above about 0.92. The list shows a part of the results.

Assay: chemical genetic growth profiling, strain panel (AID 1159580);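 further: tested at 20 µM; growth read once vehicle control cultures reached saturation at 30 °C; 1 = growth at the plate median or of vehicle wells; lower values mean less growth of the strain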
Conditions: growth OD

Measured: normalized growth

O=C1CC2OCC=C3CN4CC[C@]56c7ccccc7N1C5[C@H]2[C@H]3CC46 (some centres not stated)
inactive: S. cerevisiae deletion strains, locus YJR075W, strain HOC1, hits give low values 1.01 | S. cerevisiae deletion strains, locus YKL009W, strain mrt4, hits give low values 1 | S. cerevisiae deletion strains, locus YKL068W, hits give low values 1 | S. cerevisiae deletion strains, locus YKL085W, strain MDH1 (second series), hits give low values 1 | S. cerevisiae deletion strains, locus YKL085W, strain MDH1, hits give low values 1 | S. cerevisiae deletion strains, locus YKL160W, strain elf1, hits give low values 1.03 | S. cerevisiae deletion strains, locus YKL190W, strain CNB1, hits give low values 1.01 | S. cerevisiae deletion strains, locus YKR001C, strain vps1, hits give low values 0.996 | S. cerevisiae deletion strains, locus YKR026C, strain gcn3, hits give low values 1.04 | S. cerevisiae deletion strains, locus YKR091W, strain srl3, hits give low values 1.01 | S. cerevisiae deletion strains, locus YLL001W, strain dnm1, hits give low values 1.03 | S. cerevisiae deletion strains, locus YLL026W, hits give low values 1.01 | S. cerevisiae deletion strains, locus YLL041C, strain sdh2, hits give low values 1.02 | S. cerevisiae deletion strains, locus YLR027C, strain aat2, hits give low values 1.03 | S. cerevisiae deletion strains, locus YLR039C, strain RIC1, hits give low values 1.03 | S. cerevisiae deletion strains, locus YLR058C, strain SHM2, hits give low values 1.02 | S. cerevisiae deletion strains, locus YLR102C, strain apc9, hits give low values 1 | S. cerevisiae deletion strains, locus YLR113W, strain HOG1, hits give low values 0.938 | S. cerevisiae deletion strains, locus YLR221C, strain rsa3, hits give low values 1.02 | S. cerevisiae deletion strains, locus YLR258W, strain gsy2, hits give low values 1.03 | S. cerevisiae deletion strains, locus YLR262C, strain YPT6 (second series), hits give low values 1.05 | S. cerevisiae deletion strains, locus YLR262C, strain YPT6, hits give low values 1.1 | S. cerevisiae deletion strains, locus YLR268W, strain sec22, hits give low values 0.994 | S. cerevisiae deletion strains, locus YLR320W, strain mms22, hits give low values 1.03 | S. cerevisiae deletion strains, locus YLR330W, strain CHS5, hits give low values 1.01 | S. cerevisiae deletion strains, locus YLR342W, strain FKS1 (second series), hits give low values 0.999 | S. cerevisiae deletion strains, locus YLR342W, strain FKS1, hits give low values 1.01 | S. cerevisiae deletion strains, locus YLR357W, strain rsc2, hits give low values 1.03 | S. cerevisiae deletion strains, locus YLR370C, strain arc18, hits give low values 1.03 | S. cerevisiae deletion strains, locus YLR371W, strain rom2, hits give low values 0.993 | S. cerevisiae deletion strains, locus YLR384C, strain iki3, hits give low values 1.03 | S. cerevisiae deletion strains, locus YLR418C, strain cdc73, hits give low values 0.961 | S. cerevisiae deletion strains, locus YML016C, strain PPZ1, hits give low values 1.01 | S. cerevisiae deletion strains, locus YML032C, strain rad52, hits give low values 0.995 | S. cerevisiae deletion strains, locus YML120C, strain ndi1, hits give low values 1.02 | S. cerevisiae deletion strains, locus YML124C, strain tub3, hits give low values 0.999 | S. cerevisiae deletion strains, locus YMR058W, strain fet3, hits give low values 1.02 | S. cerevisiae deletion strains, locus YMR078C, strain ctf18, hits give low values 0.998 | S. cerevisiae deletion strains, locus YMR125W, strain sto1, hits give low values 1.02 | S. cerevisiae deletion strains, locus YMR129W, hits give low values 1.03 | S. cerevisiae deletion strains, locus YMR205C, strain PFK2, hits give low values 1.05 | S. cerevisiae deletion strains, locus YMR223W, strain ubp8, hits give low values 0.989 | S. cerevisiae deletion strains, locus YMR231W, strain pep5, hits give low values 1.03 | S. cerevisiae deletion strains, locus YMR263W, strain SAP30, hits give low values 1.01 | S. cerevisiae deletion strains, locus YMR307W, strain GAS1, hits give low values 0.979 | S. cerevisiae deletion strains, locus YNL067W, strain RPL9B, hits give low values 1.01 | S. cerevisiae deletion strains, locus YNL071W, strain lat1, hits give low values 1.01 | S. cerevisiae deletion strains, locus YNL128W, strain TEP1, hits give low values 1.01 | S. cerevisiae deletion strains, locus YNL153C, strain GIM3, hits give low values 1.02 | S. cerevisiae deletion strains, locus YNL183C, strain NPR1, hits give low values 0.933 | S. cerevisiae deletion strains, locus YNL209W, strain ssb2, hits give low values 1.02 | S. cerevisiae deletion strains, locus YNL233W, strain BNI4, hits give low values 1.01 | S. cerevisiae deletion strains, locus YNL248C, strain rpa49, hits give low values 1.04 | S. cerevisiae deletion strains, locus YNL250W, strain rad50, hits give low values 1 | S. cerevisiae deletion strains, locus YNL271C, strain bni1, hits give low values 0.997 | S. cerevisiae deletion strains, locus YNL298W, strain CLA4, hits give low values 0.993 | S. cerevisiae deletion strains, locus YNL307C, strain MCK1, hits give low values 0.994 | S. cerevisiae deletion strains, locus YNL322C, strain KRE1 (second series), hits give low values 1.03 | S. cerevisiae deletion strains, locus YNL322C, strain KRE1, hits give low values 1.01 | S. cerevisiae deletion strains, locus YNR049C, strain mso1, hits give low values 1.01 | S. cerevisiae deletion strains, locus YNR052C, strain pop2, hits give low values 0.997 | S. cerevisiae deletion strains, locus YOL006C, strain TOP1, hits give low values 1.03 | S. cerevisiae deletion strains, locus YOL012C, strain htz1 1.63 | S. cerevisiae deletion strains, locus YOL147C, strain pex11, hits give low values 0.995 | S. cerevisiae deletion strains, locus YOR001W, strain rrp6, hits give low values 1.04 | S. cerevisiae deletion strains, locus YOR061W, strain CKA2, hits give low values 1.01 | S. cerevisiae deletion strains, locus YOR069W, strain VPS5, hits give low values 1.01 | S. cerevisiae deletion strains, locus YOR070C, strain gyp1, hits give low values 1.01 | S. cerevisiae deletion strains, locus YOR080W, strain dia2, hits give low values 1.04 | S. cerevisiae deletion strains, locus YOR083W, strain WHI5, hits give low values 1.02 | S. cerevisiae deletion strains, locus YOR106W, strain vam3, hits give low values 1.04 | S. cerevisiae deletion strains, locus YOR136W, strain idh2, hits give low values 0.985 | S. cerevisiae deletion strains, locus YOR144C, strain elg1, hits give low values 1 | S. cerevisiae deletion strains, locus YOR184W, strain ser1, hits give low values 0.979 | S. cerevisiae deletion strains, locus YOR231W, strain MKK1, hits give low values 0.955 | S. cerevisiae deletion strains, locus YOR265W, strain rbl2, hits give low values 1.03 | S. cerevisiae deletion strains, locus YOR270C, strain vph1, hits give low values 1.05 | S. cerevisiae deletion strains, locus YOR290C, strain snf2, hits give low values 1.02 | S. cerevisiae deletion strains, locus YOR316C, strain cot1, hits give low values 1 | S. cerevisiae deletion strains, locus YPL051W, strain arl3, hits give low values 1.03 | S. cerevisiae deletion strains, locus YPL055C, strain LGE1, hits give low values 1.03 | S. cerevisiae deletion strains, locus YPL078C, strain atp4, hits give low values 1.02 | S. cerevisiae deletion strains, locus YPL106C, strain sse1, hits give low values 1.03 | S. cerevisiae deletion strains, locus YPL240C, strain hsp82, hits give low values 1.03 | S. cerevisiae deletion strains, locus YPL241C, strain CIN2, hits give low values 0.978 | S. cerevisiae deletion strains, locus YPL256C, strain CLN2, hits give low values 0.951 | S. cerevisiae deletion strains, locus YPR119W, strain clb2, hits give low values 0.995 | S. cerevisiae deletion strains, locus YPR141C, strain kar3, hits give low values 1 | S. cerevisiae deletion strains, locus YPR163C, strain tif3, hits give low values 0.996 | S. cerevisiae deletion strains, locus YPR167C, strain met16, hits give low values 1.01 | S. cerevisiae deletion strains, strain wtn01, hits give low values 0.993 | S. cerevisiae strains, strain wild type, hits give low values 1.01
